According to the supplement of paper PMC3414501:
Counter-ions that a name gives are not always drawn. Values without a mark were called inactive.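 The calls were made as follows: active = HIS4 sensitivity z-score above 5 vs DMSO controls; inactive = score 5 or below.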

tested on: S. cerevisiae NKY1551 his4x/his4B, sporulating; assay: HIS4 meiotic recombination assay sensitivity score (z-score vs DMSO controls); higher = stronger inhibition of sporulation/recombination, active = hit call of the paper
Procedure: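 NIH Clinical Collection compounds were added 1:100 from stock (about 100 µM final) to S. cerevisiae. Growth: average doubling time (AvgG) over 24 h of BY4741 (wild-type) or AD1-9 (drug-efflux-pump deficient) in rich media. HIS4: the his4x/his4B heteroallelic recombination reporter strain (SK1) was sporulated 5 h with compound at 30°C, then colony density was read on -his plates after 48 h. Sensitivity score = (compound − mean of 8 DMSO controls)/SD of DMSO controls. Hit cutoffs are >2 for growth and >5 for sporulation.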

| SMILES | HIS4 meiotic recombination assay sensitivity score |
| --- | --- |
| CC(CCCCC(=O)Nc1ccc(C(F)(F)F)cc1)NCCc1cnc[nH]1 (stereo not given) (stock concentration (mM, diluted 1:100): 10) | -0.79 |
| O=c1n(CCCN2CCN(c3cccc(Cl)c3)CC2)nc2ccccn12 [Trazodone hydrochloride] (stock concentration (mM, diluted 1:100): 10) | -0.45 |
| CC(=O)SCC(Cc1ccccc1)C(=O)NCC(=O)OCc1ccccc1 (stereo not given) [Acetorphan] (stock concentration (mM, diluted 1:100): 10) | 1.65 |
| CN(CCCN1c2ccccc2CCc2ccccc21)CC(=O)c1ccc(Cl)cc1 [Lofepramine] (stock concentration (mM, diluted 1:100): 10) | 3.17 |
| N[C@@H](C(=O)N[C@@H]1C(=O)N2C(C(=O)O)=C(Cl)CS[C@H]12)c1ccccc1 [Cefaclor] (stock concentration (mM, diluted 1:100): 10) | 1.51 |
| CC(=O)OCC(CCn1cnc2cnc(N)nc21)COC(C)=O [Famciclovir] (stock concentration (mM, diluted 1:100): 10) | -0.43 |
| CCCCC1=NC2(CCCC2)C(=O)N1Cc1ccc(-c2ccccc2-c2nnn[nH]2)cc1 [Irbesartan] (stock concentration (mM, diluted 1:100): 10.1) | -0.26 |
| CC(=O)CCCCn1cnc2c1c(=O)n(C)c(=O)n2C [Lomifylline] (stock concentration (mM, diluted 1:100): 10) | -1.26 |
| Nc1c2c(nc3ccccc13)CCCC2 [Tacrine hydrochloride] (stock concentration (mM, diluted 1:100): 9) | -2.37 |
| CNNCc1ccc(C(=O)NC(C)C)cc1 [Procarbazine hydrochloride] (stock concentration (mM, diluted 1:100): 8.6) | -1.19 |
| CN(CCOc1ccc(CC2SC(=O)NC2=O)cc1)c1ccccn1 (stereo not given) [Rosiglitazone maleate] (stock concentration (mM, diluted 1:100): 7.6) | 0.95 |
| COc1ccc2c3c1O[C@H]1C[C@@H](O)C=C[C@@]31CCN(C)C2 [Galanthamine] (stock concentration (mM, diluted 1:100): 8.8) | -0.9 |
| COc1cc(-c2ccc(=O)[nH]n2)ccc1OC(F)F [Zardaverine] (stock concentration (mM, diluted 1:100): 11.7) | -0.18 |
| CC1=Nc2ccc(Cl)cc2S(=O)(=O)N1 [Diazoxide] (stock concentration (mM, diluted 1:100): 10) | -1.19 |
| COc1ccccc1OCC(O)CN1CCN(CC(=O)Nc2c(C)cccc2C)CC1 (stereo not given) [Ranolazine dihydrochloride] (stock concentration (mM, diluted 1:100): 8.6) | -1.05 |
| Nc1nc(N)nc(-c2cc(Cl)ccc2Cl)n1 [Irsogladine maleate] (stock concentration (mM, diluted 1:100): 6.9) | -0.77 |
| CC12CC3CC(C)(C1)CC(N)(C3)C2 [Memantine hydrochloride] (stock concentration (mM, diluted 1:100): 8.3) | 1.61 |
| CN(C)[C@@H]1C(O)=C(C(=O)NCN2CCCC2)C(=O)[C@@]2(O)C(O)=C3C(=O)c4c(O)cccc4[C@@](C)(O)[C@H]3C[C@@H]12 [Rolitetracycline] (stock concentration (mM, diluted 1:100): 10) | 3.05 |
| CN1CCc2cc(Cl)c(O)cc2[C@@H](c2ccccc2)C1 (stock concentration (mM, diluted 1:100): 9.9) | 3.2 |
| CCN(CC)CC(=O)Nc1c(C)cccc1C [Lidocaine] (stock concentration (mM, diluted 1:100): 9.6) | -2.75 |

| SMILES | HIS4 meiotic recombination assay sensitivity score |
| --- | --- |
| CC(=O)[C@H]1CC[C@H]2[C@@H]3CCC4=CC(=O)CC[C@]4(C)[C@H]3CC[C@]12C [Progesterone] (stock concentration (mM, diluted 1:100): 10) | 6.09 (active) |
| C[C@H]1COc2c(C3(N)CC3)c(F)cc3c(=O)c(C(=O)O)cn1c23 [Pazufloxacin] (stock concentration (mM, diluted 1:100): 10) | -0.93 |
| CO[C@H]1/C=C/O[C@@]2(C)Oc3c(C)c(O)c4c(O)c(c(/C=N/N5CCN(C6CCCC6)CC5)c(O)c4c3C2=O)NC(=O)/C(C)=C\C=C\[C@H](C)[C@H](O)[C@@H](C)[C@@H](O)[C@@H](C)[C@H](OC(C)=O)[C@@H]1C [Rifapentine] (stock concentration (mM, diluted 1:100): 10) | -0.69 |
| Cc1ncc([N+](=O)[O-])n1CC(O)CCl (stereo not given) [Ornidazole] (stock concentration (mM, diluted 1:100): 10) | -0.66 |
| C[C@]12CC[C@@H]3c4ccc(OS(=O)(=O)O)cc4CC[C@H]3[C@@H]1CCC2=O (stock concentration (mM, diluted 1:100): 10) | 1.4 |
| CN(C)CCOc1ccc(/C(=C(/CCCl)c2ccccc2)c2ccccc2)cc1 [Toremifene citrate] (stock concentration (mM, diluted 1:100): 10) | 3.57 |
| CC(C)c1ccc2oc3nc(N)c(C(=O)O)cc3c(=O)c2c1 [Amlexanox] (stock concentration (mM, diluted 1:100): 10) | 0.07 |
| CCOC(=O)[C@H](CCc1ccccc1)N[C@@H](C)C(=O)N1[C@H](C(=O)O)C[C@@H]2CCC[C@@H]21 [Ramipril] (stock concentration (mM, diluted 1:100): 10) | -1.04 |
| CCCCc1nc(Cl)c(CO)n1Cc1ccc(-c2ccccc2-c2nnn[nH]2)cc1 [Losartan potassium] (stock concentration (mM, diluted 1:100): 9.2) | -1.2 |
| O=C(O)COCCN1CCN([C@H](c2ccccc2)c2ccc(Cl)cc2)CC1 [Levocetirizine] (stock concentration (mM, diluted 1:100): 10.7) | -0.24 |
| CNCCCC12CCC(c3ccccc31)c1ccccc12 [Maprotilline hydrochloride] (stock concentration (mM, diluted 1:100): 10) | 9.12 (active) |
| c1cnc(N2CCN(Cc3ccc4c(c3)OCO4)CC2)nc1 [Piribedil] (stock concentration (mM, diluted 1:100): 9.7) | -0.82 |
| OCc1cccnc1 [3-Pyridinemethanol] (stock concentration (mM, diluted 1:100): 10) | 0.73 |
| C[C@@H]1C[C@H]2[C@@H]3C[C@H](F)C4=CC(=O)C(Cl)=C[C@]4(C)[C@@]3(F)[C@@H](O)C[C@]2(C)[C@@]1(O)C(=O)CO [Halometasone monohydrate] (stock concentration (mM, diluted 1:100): 10) | -1.12 |
| CN(C)CC[C@@H](c1ccc(Cl)cc1)c1ccccn1 [Dexchlorpheniramine maleate] (stock concentration (mM, diluted 1:100): 7) | 2.35 |
| CCC(=O)NS(=O)(=O)c1ccc(-c2c(-c3ccccc3)noc2C)cc1 [Parecoxib] (stock concentration (mM, diluted 1:100): 9.8) | 0.05 |
| C=C1/C(=C\C=C2/CCC[C@]3(C)[C@@H]([C@H](C)/C=C/[C@@H](O)C4CC4)CC[C@@H]23)C[C@@H](O)C[C@@H]1O [Calcipotriol] (stock concentration (mM, diluted 1:100): 10.1) | 2.61 |
| Nc1c2c(nc3c1CCC3)CCCC2 [Amiridine] (stock concentration (mM, diluted 1:100): 10) | 1.51 |
| O=C(NCCN1CCOCC1)c1ccc(Cl)cc1 [Moclobemide] (stock concentration (mM, diluted 1:100): 10) | -1.83 |
| NC[C@H]1CC[C@H](C(=O)Oc2ccc(CCC(=O)O)cc2)CC1 [Cetraxate hydrochloride] (stock concentration (mM, diluted 1:100): 9) | -0.39 |
